Laboratory results: PubChem BioAssay (NCI)
This is part of a sample that, as a whole, favours compounds with a hit. Of some 79,000 tested, about 15% had one in any assay. A number with no mark means an inactive call. Calls of active or inactive are those of the source. No stated cut-off is given here; in the data, active means growth inhibition above about 70%; inactive means the rest.

Columns and labels:
[1] = NCI Yeast Anticancer Drug Screen. Data for the rad50 strain (AID 155);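 further: 0% = growth of vehicle-only cultures of the same strain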; settings: S. cerevisiae rad50 strain growth inhibition, hits give high values
In short: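 Readout: growth inhibition relative to vehicle-treated cultures. Compound exposure was carried out in a genetically defined yeast strain deficient in DNA damage repair.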

[2] = NCI Yeast Anticancer Drug Screen. Data for the mec2-1 strain (AID 157); settings: S. cerevisiae mec2-1 strain, hits give high values
In short: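 Readout is yeast growth inhibition, normalised to vehicle-treated controls, in the mec2-1 strain exposed to compound.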

[3] = NCI Yeast Anticancer Drug Screen. Data for the sgs1 mgt1 strain (AID 161);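 further: 0% = growth of cultures given vehicle only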; settings: S. cerevisiae sgs1 mgt1 strain, hits give high values
In short: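 Compounds are added to genetically altered yeast, and growth is compared with cultures given vehicle alone to give percent inhibition.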

[4] = NCI Yeast Anticancer Drug Screen. Data for the cln2 rad14 strain (AID 165);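 further: 0% = growth equal to vehicle treated cultures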; settings: S. cerevisiae cln2 rad14 strain, hits give high values
In short: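 Relative to vehicle controls, growth inhibition of compound-treated cln2 rad14 yeast was recorded.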

[5] = NCI Yeast Anticancer Drug Screen. Data for the bub3 strain (AID 167); settings: S. cerevisiae bub3 mutant strain, hits give high values
In short: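 Readout: yeast growth inhibition, expressed relative to vehicle-only wells. The test organism is a mutant strain from a panel with lesions in DNA repair or checkpoint genes.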

[6] = NCI Yeast Anticancer Drug Screen. Data for the mlh1 rad18 strain (AID 175); settings: S. cerevisiae mlh1 rad18 strain growth inhibition, hits give high values
In short: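 Test agents were incubated with a yeast strain of defined genotype (DNA damage repair defect). Inhibition of growth was derived by comparison with vehicle-exposed cultures.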

[7] = at 5.0 µM (retest, dose inferred, filed as 0.5)
[8] = at 50.0 µM (retest, dose inferred, filed as 5.0)

| Structure (SMILES) | growth inhibition [1, 7] | growth inhibition [1, 8] | growth inhibition ([1]; at 50.0 µM) | growth inhibition [2, 7] | growth inhibition [2, 8] | growth inhibition ([2]; at 50.0 µM) | growth inhibition [3, 7] | growth inhibition [3, 8] | growth inhibition ([3]; at 50.0 µM) | growth inhibition [4, 7] | growth inhibition [4, 8] | growth inhibition ([4]; at 50.0 µM) | growth inhibition [5, 7] | growth inhibition [5, 8] | growth inhibition ([5]; at 50.0 µM) | growth inhibition [6, 7] | growth inhibition [6, 8] | growth inhibition ([6]; at 50.0 µM) |
| --- | --- | --- | --- | --- | --- | --- | --- | --- | --- | --- | --- | --- | --- | --- | --- | --- | --- | --- |
| CC(C)CCOC(=O)c1ccc(O)cc1.[Zn+2] | 5% | 36% | 76.1% (active) | -1% | 32% | 65.6% | 3% | 29% | 76.8% (active) | 2% | 17% | 37% | 53% | 86% (active) | 88.5% (active) | 3% | 35% | 84.2% (active) |
| CCCCCCCCCCCCCC/C(=C/OCC[N+](C)(C)C)OC(C)=O (tested in a mixture with another compound) | 99% (active) | 99% (active) | 99.7% (active) | 99% (active) | 100% (active) | 99.8% (active) | 94% (active) | 100% (active) | 99.8% (active) | 99% (active) | 99% (active) | 99.3% (active) | 99% (active) | 99% (active) | 99.7% (active) | 98% (active) | 100% (active) | 99.7% (active) |
| Nc1ccc2c(SCCCCCCCCSc3c4ccccc4nc4cc(N)ccc34)c3ccccc3nc2c1 | 1% | 74% (active) | 48.9% | 1% | 67% | 9.15% | -2% | 72% (active) | 22.9% | -4% | 32% | 33.2% | -3% | 72% (active) | -4.05% | 2% | 94% (active) | 32% |
| OC(c1ccc(Cl)cc1)c1ccc(Cl)cc1 | -7% | 100% (active) | 79% (active) | -11% | 100% (active) | 98.2% (active) | -7% | 100% (active) | 75.2% (active) | -17% | 100% (active) | 85.3% (active) | -11% | 100% (active) | 98.8% (active) | -6% | 99% (active) | 85.2% (active) |
| COC(C(=O)C1=C2Oc3c4c(cc(O)c3C(=O)C2C2=C(CCCC2)C1=O)OC(C)(C)C=C4)C(C)CCC=C(C)C (configuration not stated) | 6% | 90% (active) | 74.2% (active) | -1% | 90% (active) | 79% (active) | 3% | 90% (active) | 78.5% (active) | -5% | 90% (active) | 80.9% (active) | 4% | 92% (active) | 78% (active) | 4% | 92% (active) | 80.2% (active) |
| N#CSC#Cc1ccc(C#CSC#N)cc1 | 100% (active) | 98% (active) | 30.6% | 100% (active) | 96% (active) | 84.5% (active) | 100% (active) | 97% (active) | 85% (active) | 99% (active) | 97% (active) | 87.5% (active) | 99% (active) | 98% (active) | 88.3% (active) | 100% (active) | 98% (active) | 89.2% (active) |
| O=C(N/N=C/c1cc(Cl)cc(Cl)c1O)c1ccccc1 | 39% | 22% | 69.9% | 41% | 36% | 57.5% | 55% | 48% | 69.6% | 14% | 1% | 33.6% | 46% | 30% | 71.6% (active) | 45% | 40% | 69.8% |
| O=S(=O)(N=S(c1ccc(Cl)cc1)c1ccc(Cl)cc1)c1ccccc1 | 0% | 10% | 49.2% | -8% | 5% | -14.4% | -1% | 12% | 4.5% | 9% | 28% | -32.4% | 5% | 19% | 27.2% | 0% | 10% | 12.8% |
| O=C(CSCc1c(F)cccc1Cl)Nc1ccc(F)c(Cl)c1 | 51% | 39% | 88.3% (active) | 34% | 38% | 91.3% (active) | 36% | 50% | 91.7% (active) | 33% | 44% | 90.1% (active) | 45% | 76% (active) | 91.5% (active) | 49% | 53% | 63.2% |
